# Data: PubChem BioAssay AID1918 (Vanderbilt High Throughput Screening Facility, 2009)
# Out of some 130,000 compounds screened, about 2,500 (1.9%) were called active.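 Rule for the calls: active = signal ratio slope over the read window, or its plate-corrected B-score, at least 3 SD from the plate mean, either direction; inactive = the rest.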 Many of the other results were omitted from the sample, so actives are more common in it than they were.
# Target: ATP-sensitive inward rectifier potassium channel 1 (Homo sapiens) (UniProt P48048)
# Test: Kir1.1 channel activity modulation, library screen – cell-based, thallium flux, MLSMR library, primary screen (AID 1918);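 note: B-score of the F/F0 ratio slope over 7 to 12 s after thallium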
# Details: Tet-inducible ROMK, thallium flux fluorescence; at 10 µM; actives lie on both sides
# Sequence of ATP-sensitive inward rectifier potassium channel 1 (Homo sapiens) (P48048 whole entry, looked up): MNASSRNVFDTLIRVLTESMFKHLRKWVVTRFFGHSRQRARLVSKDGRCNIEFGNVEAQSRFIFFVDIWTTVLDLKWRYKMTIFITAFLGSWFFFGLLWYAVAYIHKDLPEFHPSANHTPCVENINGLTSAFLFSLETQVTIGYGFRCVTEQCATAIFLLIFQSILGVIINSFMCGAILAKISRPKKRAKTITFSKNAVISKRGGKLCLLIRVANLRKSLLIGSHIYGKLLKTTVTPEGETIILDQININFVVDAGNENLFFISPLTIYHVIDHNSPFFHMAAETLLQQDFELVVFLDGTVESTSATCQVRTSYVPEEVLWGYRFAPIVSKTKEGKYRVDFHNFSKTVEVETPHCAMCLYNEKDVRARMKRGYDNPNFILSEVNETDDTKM
row,Compound,B-score
1,CN(C)c1ccc(C=C2C(=O)OC3(CCCC3)OC2=O)cc1,-4.03 (active)
2,CC(C)(C)n1nnnc1C(c1ccc2ncccc2c1)N1CCSCC1 (stereo not given),-0.18 (inactive)
3,O=C(COC(=O)CC1CC2CCC1C2)NC(=O)NC1CCCC1 (stereo not given),-0.0323 (inactive)
4,COc1ccc(/C=C/C(=O)N2CCCC2)cc1OC,1.08 (inactive)
5,CC(NC(=O)COC(=O)c1cc(=O)[nH]c2ccccc12)c1ccccc1 (stereo not given),-0.0559 (inactive)
6,CCc1nnc(NC(=O)Cc2cccs2)s1,0.627 (inactive)
7,COc1cc(NC(=O)COc2ccccc2Cl)ccc1NC(=O)C(C)C,-0.0152 (inactive)
8,[O-][n+]1c2c(nn1-c1ccc(Cl)c(Cl)c1)-c1nonc1CC2,-0.675 (inactive)
9,COc1ccc(NC(=O)COc2ccc(C(=O)OCC(=O)N(C)C3CCS(=O)(=O)C3)cc2OC)cc1 (stereo not given),0.348 (inactive)
10,COc1cc2sc(C)nc2cc1C,1.46 (inactive)
11,CN(C)c1ccc2c(=O)[nH][nH]c(=O)c2c1,0.291 (inactive)
12,CC(C)C(=O)Nc1oc(-c2ccccc2)cc1C#N,-0.0567 (inactive)
13,C=CCc1ccc(OCC(O)CN2CCN(Cc3ccccc3)CC2)c(OC)c1 (stereo not given),-1.83 (inactive)
14,Cn1c(CC(=O)Nc2ccccc2)nnc1SCC(=O)c1ccccc1,0.607 (inactive)
15,CCOC(=O)CSc1nnc(-c2ccc([N+](=O)[O-])cc2)o1,-0.954 (inactive)
16,Cc1cc(C)cc(NC(=O)COC(=O)c2cc(C)oc2C)c1,0.675 (inactive)
17,Cc1ccc(-n2[nH]c(C)c(/C=N/N3C(=O)c4cccc5cccc(c45)C3=O)c2=O)cc1,3.89 (active)
18,COc1ccccc1/C=C/CN1CCC(CO)(Cc2ccccc2)CC1,-2.4 (active)
19,COc1ccc(-c2ccc(CNCCCN3CCOCC3)o2)cc1Cl,-0.161 (inactive)
20,COc1cccc(NC(=O)COC(=O)CCOc2ccccc2OC)c1,2.55 (inactive)
21,O=C(N/N=C/c1ccc([N+](=O)[O-])cc1)c1c[nH]c2ccccc12,-0.0103 (inactive)
22,O=C(Nc1cccc(Cl)c1N1CCOCC1)c1ccc2c(c1)OCCO2,-0.937 (inactive)
23,O=C(Cc1ccc([N+](=O)[O-])cc1)N/N=C/c1ccco1,-1.24 (inactive)
24,CC(C)CN(CC(C)C)CC(O)CN(c1ccccc1)S(=O)(=O)c1ccccc1[N+](=O)[O-] (stereo not given),-2.88 (active)

row,Compound,B-score
1,Cc1cccc(-n2c(C)cc(/C=N\NC(=O)c3cccs3)c2C)c1,0.454 (inactive)
2,COC(=O)C1=C(C)NC2=C(C(=O)c3ccccc32)C1c1ccc(-c2ccc(C(=O)O)cc2)o1 (stereo not given),3.35 (active)
3,Cc1ccc(S(=O)(=O)N(C)C2(C)CCS(=O)(=O)C2)cc1 (stereo not given),1.47 (inactive)
4,NS(=O)(=O)c1ccc(NC(=O)/C=C/c2ccccc2Cl)cc1,0.913 (inactive)
5,CNC(=O)/C(C#N)=C/c1c(F)cccc1Cl,-5.65 (active)
6,COc1ccc(C(CCNCc2ccccc2F)c2ccc(F)cc2)cc1 (stereo not given),-2.56 (active)
7,COC(=O)c1ccccc1NC(=O)C1CC(=O)N(c2ccc(OC)cc2)C1 (stereo not given),0.403 (inactive)
8,Cc1ccc(C(=O)C[n+]2cc(-c3ccccc3)n3c2CCCCC3)cc1,-3.3 (active)
9,Cc1cc(C)nc(Nc2cc([N+](=O)[O-])ccc2C)n1,-0.867 (inactive)
10,N#Cc1c(-c2ccc(F)cc2)nc(-c2ccccc2)[nH]c1=O,-1.43 (inactive)
11,CCN(C(=O)CSc1nc2ccccc2n1CC)C1CCS(=O)(=O)C1 (stereo not given),-1.63 (inactive)
12,Cc1ccccc1NC(=S)NNC(=O)c1cccc(Br)c1,-1.36 (inactive)
13,CCC(=O)Nc1ccc(Nc2nc(Cl)nc(Nc3ccc(NC(=O)CC)cc3)n2)cc1,0.00778 (inactive)
14,COc1cc(-n2c(C)nc3cc(C(=O)NCc4ccco4)ccc32)cc(OC)c1OC,2.33 (inactive)
15,COCCN(CCOC)C(=S)Nc1ccccc1Cl,0.00438 (inactive)
16,CCC1(C)Cc2c(sc3nc4n(c(=O)c23)CCCS4)CO1 (stereo not given),-0.196 (inactive)
17,O=C(COC(=O)c1ccccc1F)Nc1cc(S(=O)(=O)N2CCOCC2)ccc1N1CCCC1,-0.699 (inactive)
18,O=c1c2c(nc3cc(-c4cccc(Cl)c4)[nH]n13)CCCC2,-0.277 (inactive)
19,COc1cccc(-n2c(=S)[nH]c3c(oc4ccccc43)c2=O)c1,-0.508 (inactive)
20,C/C(Cc1ccccc1)=N\NC(=O)CNC(=O)c1ccccc1Cl,0.223 (inactive)
21,COC(=O)CNC(=O)c1ccccc1F,0.963 (inactive)
22,CCOC(=O)NC(=O)/C(C#N)=C\c1ccccc1,-1.48 (inactive)
23,O=[N+]([O-])c1ccc(N=Cc2c(O)ccc3ccccc23)cc1,-4.23 (active)
24,CCCN(CCC)CC(O)COc1ccccc1C(=O)Nc1ccccc1 (stereo not given),-3.37 (active)

row,Compound,B-score
1,O=C(Nc1cccc(C(F)(F)F)c1)c1ccc(N2CCNCC2)c([N+](=O)[O-])c1,-4.07 (active)
2,O=c1[nH]c(N2CCN(Cc3ccc4c(c3)OCO4)CC2)nc2c1CCCC2,-1.42 (inactive)
3,Cc1sc2c(c1C)c(=O)n(-c1ccccc1)c(=O)n2CC(=O)NCC1CCCO1 (stereo not given),0.885 (inactive)
4,Cc1ccc(-c2csc(NC(=O)c3cnccn3)n2)cc1C,1.18 (inactive)
5,CCOC(=O)CSc1nc2c(sc(=S)n2CCc2ccccc2)c(=O)n1Cc1ccco1,0.0111 (inactive)
6,CC1=C/C(=N\S(=O)(=O)c2ccccc2)C(C(C)C)=CC1=O,-2.34 (inactive)
7,Cc1ccc(CNC(=O)CC2Sc3ccccc3NC2=O)cc1 (stereo not given),1.17 (active)
8,CCCCNC(=O)c1ccc(-n2c(=S)[nH]c3ccccc3c2=O)cc1,0.371 (inactive)
9,O=C(NNC(=S)NCCCN1CCOCC1)c1ccncc1,-0.0357 (inactive)
10,CC(=O)Nc1ccc(S(=O)(=O)N(C)c2ccc(OCC(=O)OCC(=O)N3CCCCC3)cc2)cc1,0.712 (inactive)
11,Cc1nnnn1/C(=C\c1ccccc1)C(=O)OCC(=O)N1CC2(C)CC1CC(C)(C)C2 (stereo not given),-5.08 (active)
12,CC(CC(=O)Nc1ccccc1)n1ccnc1 (stereo not given),-0.543 (inactive)
13,COc1ccc(CC(NC(C)=O)C(=O)NC2CCN(C(=O)c3ccc(OC)c(OC)c3)CC2)cc1OC (stereo not given),-0.592 (inactive)
14,CS(=O)(=O)c1ccc2c(c1)SC1=NC(=O)/C(=C/c3ccco3)C(=N)N12,0.317 (inactive)
15,C=C(C)C1CC=C(C)/C(=N/NC(=O)CCCNc2cccc(C)c2)C1 (stereo not given),1.1 (inactive)
16,S=C(NCc1ccc2c(c1)OCO2)NCc1ccco1,-0.541 (inactive)
17,CC(C)C(c1nnnn1Cc1ccccc1)N1CCC(C(N)=O)CC1 (stereo not given),0.519 (inactive)
18,CCCN(CC(=O)Nc1ccc(C(N)=O)cc1)CC(=O)Nc1ccccc1C,2.09 (inactive)
19,COCCNC(=O)CCCn1c(=O)c2ccccc2n(Cc2cccc([N+](=O)[O-])c2)c1=O,-1.13 (inactive)
20,CCOC(=O)C1CCN(C(=O)c2ccccc2N(C)S(=O)(=O)c2ccccc2)CC1,0.0133 (inactive)
21,O=c1[nH]c(-c2ccccc2)c(-c2ccccc2)[nH]1,-0.0963 (inactive)
22,CCOc1ccc(Br)cc1S(=O)(=O)N1CCC(C(=O)O)CC1,-0.0303 (inactive)
23,NC1=NC(=O)C(Cc2cccc(Cl)c2)S1 (stereo not given),-2.18 (inactive)
24,Oc1ccc2ccccc2c1N=Nc1nccs1,2.22 (active)

row,Compound,B-score
1,Cc1ccc2c(=O)oc(N(C)C)nc2c1,2.36 (active)
2,S=c1[nH]nc(-c2ccccc2)n1/N=C/c1c[nH]c2ccccc12,1.36 (inactive)
3,O=C(Nn1c(-c2ccccc2)nc2ccccc2c1=O)c1ccc([N+](=O)[O-])cc1,1.18 (inactive)
4,COC(=O)C(C)C1Sc2ccccc2NC1=O (stereo not given),-0.193 (inactive)
5,COc1ccc(C(CC(=O)O)NC(=O)Cc2ccccc2)cc1 (stereo not given),-0.208 (inactive)
6,NC(=O)C1(C(N)=O)OC1c1ccc(Cl)cc1Cl (stereo not given),0.219 (inactive)
7,Cc1ccc(C(=O)N/C(=C\c2ccco2)C(=O)N2CCSCC2)cc1C,1.44 (inactive)
8,Cc1ccc(N2C(=O)C3CC3C2=O)cc1 (stereo not given),1.41 (active)
9,CC(Nc1nc(N2CCOCC2)nc2ccccc12)c1ccccc1 (stereo not given),-0.474 (inactive)
10,COc1ccccc1C(=O)N1CC2(C)CC1CC(C)(C)C2 (stereo not given),-0.0792 (inactive)
11,COc1cc2c(C(=O)N3CCN(C)CC3)c(CSc3ccccc3)n(C)c2cc1Br,-0.529 (inactive)
12,O=C(/C=C/c1c(F)cccc1Cl)Nc1nn[nH]n1,-0.796 (inactive)
13,Cc1cccc2cc(CN(C(=O)c3cccs3)c3ccccc3)c(=O)[nH]c12,0.321 (inactive)
14,Nc1ccccc1SC(C[N+](=O)[O-])c1ccccc1 (stereo not given),-8.64 (active)
15,CC(=O)n1c(C=Nc2ccccc2)c(O)c2ccccc21,-1.73 (inactive)
16,Cc1ccnc(SCC(N)=O)n1,0.191 (inactive)
17,O=C(NNC(=S)NCc1ccco1)C(c1ccccc1)c1ccccc1,-0.0839 (inactive)
18,CCOc1cc(NC(=S)NCCCN(C)C)c(OCC)cc1NC(=O)C1CC1,0.491 (inactive)
19,O=C1Nc2ccc(Br)cc2/C1=N/N=C/C1=C(N2CCOCC2)C(=C\c2ccccc2)/CC1,1.2 (inactive)
20,NS(=O)(=O)c1cccc(NC(=O)COC(=O)/C=C/c2ccco2)c1,1.2 (inactive)
21,O=S(=O)(c1ccccc1)N(CC(O)CN1CCCCC1)c1ccccc1 (stereo not given),-0.476 (inactive)
22,Cc1cccc2cc(CN(Cc3nnnn3Cc3ccccc3)C3CCCC3)c(=O)[nH]c12,-4.07 (active)
23,c1ccc(C2c3[nH]c4ccccc4c3CCN2Cc2cccn2-c2cccnc2)nc1 (stereo not given),-0.00648 (inactive)
